The results in this text go back to PubChem BioAssay (NCATS).

Results filed as inconclusive are left out. Activity calls are given as the source filed them. Calls follow the shape of the dose curve; as a rule, active = well fitted curve in the direction sought with a large enough effect; inconclusive = small, poorly fitted or top-dose-only effect, or another doubt; inactive = no such curve, though single readings can be large; an effect the other way counts as inactive or inconclusive.

A short description of test [1]: Quantitative High-Throughput drug screen in 47 multiple myeloma cell lines against the NCATS MIPE library collection: KHM11_PLB cell viability assay (AID 1918962). Also: nearly all actives have a fitted effect of over 35% in size. Also: potency is read from the fitted curve at half-maximal effect. Summed up: (§1)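 CellTiter-Glo luminescence (ATP) after 48 h compound exposure, 37C/5% CO2; 500 cells/well; MIPE 4.0 approved/investigational drugs pinned in; DMSO = 100%, media only = 0% viability.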
A short description of test [2]: Quantitative High-Throughput drug screen in 47 multiple myeloma cell lines against the NCATS MIPE library collection: JIM3_ECACC cell viability assay (AID 1918963; also: nearly all actives have a fitted effect of over 35% in size). Summed up: as §1
The nature of test [3]: Quantitative High-Throughput drug screen in 47 multiple myeloma cell lines against the NCATS MIPE library collection: INA6_PLB cell viability assay (AID 1918965; also: nearly all actives have a fitted effect of over 55% in size; also: potency is read from the fitted curve at half-maximal effect). Summed up:
(§2)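 Myeloma cells (500 per well) were exposed to MIPE 4.0 compounds by pin transfer and incubated 48 hours at 37C, 5% CO2. Viability was read as ATP by CellTiter-Glo luminescence, normalised to DMSO (100%) and media-only (0%) wells.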

A short description of test [4]: Quantitative High-Throughput drug screen in 47 multiple myeloma cell lines against the NCATS MIPE library collection: KMS27_JCRB cell viability assay (AID 1918970). Also: nearly all actives have a fitted effect of over 30% in size. Also: potency is read from the fitted curve at half-maximal effect. The method in brief:
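Luminescent ATP read-out (CellTiter-Glo, 5 min at room temperature) after 48 h compound exposure of 500 KMS27_JCRB cells per well; DMSO wells define full viability and media-only wells zero.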

The nature of test [5]: Quantitative High-Throughput drug screen in 47 multiple myeloma cell lines against the NCATS MIPE library collection: KMS12BM_JCRB cell viability assay (AID 1918971). Also: nearly all actives have a fitted effect of over 35% in size. Also: potency is read from the fitted curve at half-maximal effect. Summed up:
(§3)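 Inhibition of cell viability is measured here. Each line was plated at 500 cells per well, treated with MIPE 4.0 drugs, kept 48 hours at 37C, then assayed for ATP content by CellTiter-Glo luminescence.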

Test [6] can be described thus: Quantitative High-Throughput drug screen in 47 multiple myeloma cell lines against the NCATS MIPE library collection: KMS12PE_JCRB cell viability assay (AID 1918972). Also: nearly all actives have a fitted effect of over 30% in size. Also: potency is read from the fitted curve at half-maximal effect. Summed up: as §2
Test [7] in a line: Quantitative High-Throughput drug screen in 47 multiple myeloma cell lines against the NCATS MIPE library collection: MOLP8_DSMZ cell viability assay (AID 1918977). Also: nearly all actives have a fitted effect of over 45% in size. Also: potency is read from the fitted curve at half-maximal effect. Summed up: (§4)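 Myeloma cells (500/well) treated with MIPE 4.0 compounds for 48 h at 37 °C, 5% CO2. Viability read as ATP via CellTiter-Glo luminescence after 5 min at RT; DMSO-only wells = 100%, media-only = 0% viability.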

Test [8] is described as follows: Quantitative High-Throughput drug screen in 47 multiple myeloma cell lines against the NCATS MIPE library collection: NCIH929_DSMZ cell viability assay (AID 1918978). Also: nearly all actives have a fitted effect of over 35% in size. Also: potency is read from the fitted curve at half-maximal effect. Summed up:
as §4

A short description of test [9]: Quantitative High-Throughput drug screen in 47 multiple myeloma cell lines against the NCATS MIPE library collection: OCIMY1_PLB cell viability assay (AID 1918979). Also: nearly all actives have a fitted effect of over 35% in size. Summed up: as §4
A short description of test [10]: Quantitative High-Throughput drug screen in 47 multiple myeloma cell lines against the NCATS MIPE library collection: MM1S_ATCC cell viability assay (AID 1918980). Also: nearly all actives have a fitted effect of over 45% in size. Also: potency is read from the fitted curve at half-maximal effect. Summed up:
as §4

Test [11] in a line: Quantitative High-Throughput drug screen in 47 multiple myeloma cell lines against the NCATS MIPE library collection: LP1_DSMZ cell viability assay (AID 1918982). Also: nearly all actives have a fitted effect of over 35% in size. Also: potency is read from the fitted curve at half-maximal effect. The method in brief:
as §4

Test [12] can be described thus: Quantitative High-Throughput drug screen in 47 multiple myeloma cell lines against the NCATS MIPE library collection: H1112_PLB cell viability assay (AID 1918967; also: nearly all actives have a fitted effect of over 30% in size; also: potency is read from the fitted curve at half-maximal effect). Summed up: (§5)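 CellTiter-Glo ATP luminescence gave viability after 48 h compound treatment at 37C of 500 multiple myeloma cells per well. Normalisation used DMSO-only wells as 100% and media-only wells as 0% viability; primary qHTS of approved and investigational drugs.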

Test [13] in a line: Quantitative High-Throughput drug screen in 47 multiple myeloma cell lines against the NCATS MIPE library collection: KMS20_JCRB cell viability assay (AID 1918973). Also: nearly all actives have a fitted effect of over 45% in size. Also: potency is read from the fitted curve at half-maximal effect. The method in brief:
as §5

Test [14] is described as follows: Quantitative High-Throughput drug screen in 47 multiple myeloma cell lines against the NCATS MIPE library collection: KMS26_JCRB cell viability assay (AID 1918975). Also: nearly all actives have a fitted effect of over 45% in size. Also: potency is read from the fitted curve at half-maximal effect. Summed up:
as §3

The nature of test [15]: Quantitative High-Throughput drug screen in 47 multiple myeloma cell lines against the NCATS MIPE library collection: MMM1_PLB cell viability assay (AID 1918976). The method in brief:
as §4

Test [16] is described as follows: Quantitative High-Throughput drug screen in 47 multiple myeloma cell lines against the NCATS MIPE library collection: MM1R_ATCC cell viability assay (AID 1918981). Also: nearly all actives have a fitted effect of over 35% in size. Also: potency is read from the fitted curve at half-maximal effect. The method in brief:
as §4

The nature of test [17]: Quantitative High-Throughput drug screen in 47 multiple myeloma cell lines against the NCATS MIPE library collection: Karpas25_ECACC cell viability assay (AID 1918968; also: nearly all actives have a fitted effect of over 35% in size). Summed up:
as §5

Test [18] can be described thus: Quantitative High-Throughput drug screen in 47 multiple myeloma cell lines against the NCATS MIPE library collection: JJN3_DSMZ cell viability assay (AID 1918966; also: nearly all actives have a fitted effect of over 50% in size; also: potency is read from the fitted curve at half-maximal effect). Summed up:
as §5

A short description of test [19]: Quantitative High-Throughput drug screen in 47 multiple myeloma cell lines against the NCATS MIPE library collection: JIM1_ECACC cell viability assay (AID 1918964; also: potency is read from the fitted curve at half-maximal effect). Summed up: as §5
Test [20] can be described thus: Quantitative High-Throughput drug screen in 47 multiple myeloma cell lines against the NCATS MIPE library collection: KMS21BM_JCRB cell viability assay (AID 1918974). Also: potency is read from the fitted curve at half-maximal effect. The settings on record: ATP luminescence, 48 h; viability: at 45.8 µM (top of the series). Summed up: as §5

Turning to `COc1ncnc(NS(=O)(=O)c2ccc(N)cc2)c1OC`, the Potency entry in [1], in test [2], in test [3], in test [4], in test [5] and in [6] was “inactive” throughout. Besides, the Potency result in test [7], in test [8], in test [9] and in [11] was “inactive” throughout. Besides, the Potency in [10] is 23.5 µM (active).
Turning to `O=P(O)(O)C(O)(Cc1cccnc1)P(=O)(O)O`, the Potency result in test [1], in test [2], in test [12], in test [4], in test [6] and in test [8] was “inactive” in each case. Besides, the Potency entry in test [10] and in [11] was “inactive” throughout.
With `C[C@@H](NCCCc1cccc(C(F)(F)F)c1)c1cccc2ccccc12`, the Potency result in test [1], in test [12], in [4], in [5], in test [13] and in test [14] was “inactive” in each case. The Potency entry in test [7], in [8], in test [9] and in test [11] was “inactive” throughout. For the same compound, the Potency in [6] was 18.7 µM (active).
For the compound `OCc1ccc(-c2nn(Cc3ccccc3)c3ccccc23)o1`, the Potency in test [1] is 2.64 µM (active); in [5], 10.5 µM (active); in test [13], 1.87 µM (active); in test [15], 1.05 µM (active); in test [8], 14.8 µM (active); in test [10], 4.18 µM (active). Further, the Potency in [16] was 8.33 µM (active). Besides, the Potency entry in [2], in [4] and in test [9] was “inactive” throughout.
Regarding `CC(=O)CC(c1ccccc1)c1c(O)c2ccccc2oc1=O` (stereo unspecified), the Potency entry in test [1], in test [2], in test [3], in test [17], in test [4] and in [6] was “inactive” throughout. In addition, the Potency entry in test [13], in test [14], in [8], in [9], in test [16] and in test [11] was “inactive” each time.
Regarding `Cc1cccc(N(C)C(=S)Oc2ccc3ccccc3c2)c1`, the Potency entry in [1], in [3], in [18], in [12], in test [5] and in test [14] was “inactive” in each case. Besides, the Potency entry in test [8], in [9] and in test [16] was “inactive” in each case.
As to `COc1ccc2cc3[n+](cc2c1OC)CCc1cc2c(cc1-3)OCO2`, the Potency in test [1] was 8.33 µM (active); in [19], 16.6 µM (active); in test [3], 6.62 µM (active); in test [18], 11.8 µM (active); in test [12], 14.8 µM (active); in [4], 16.6 µM (active). Moreover, the Potency is 6.62 µM (active) in [5]; 16.6 µM (active) in test [6]; 2.64 µM (active) in test [20]; 5.9 µM (active) in [14]; 6.62 µM (active) in [15]; 14.8 µM (active) in [7]. The Potency in test [10] is 14.8 µM (active); in [11], 4.69 µM (active).
In the case of `O=C(O)c1cc(=O)[nH]c(=O)[nH]1`, the Potency result in test [1], in [2], in test [3], in test [17], in test [4] and in [6] was “inactive” each time. The Potency entry in test [8], in [10] and in test [11] was “inactive” throughout.
As to `O=C(O)CSCC(=O)NC1CCSC1=O` (stereo unspecified), the Potency result in [1], in [18], in test [12], in test [17], in test [4] and in test [5] was “inactive” in each case. Also, the Potency result in test [6], in test [7], in test [8], in test [9], in [10] and in [11] was “inactive” throughout.
